Measured values published in PubChem BioAssay.
Measured potencies and affinities stand elsewhere. Inconclusive results are not listed. The source made the active and inactive calls. Unless noted, how the calls were made is not given here.

What was measured:
[1] = cytotoxicity in PAX8-dependent RMG-1 cells, dose response, cell-based, cherry-pick (AID 687029;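 active means signal drop whose fitted half-maximal concentration is at most twice the top valid dose, in every test run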;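 further: cells exposed to compound for 96 hours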)
[2] = cytotoxicity in IOSE-T80 ovarian epithelial cells, dose response, selectivity assay for PAX8 inhibitor project, cell-based, cherry-pick (AID 687032;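 active means fitted half-maximal concentration for viability loss no higher than twice the top valid dose, in every repeat run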;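 further: cells exposed to compound for 96 h before reading; 0% = neutral control wells and -100% = 2 µM mitoxantrone kill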)
[3] = inhibitors of CMV-promoter luciferase reporter, dose response, counter-screen for Pax8 inhibitor project, cell-based, HEK293, luminescence, dry powder (AID 743020;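 active means signal-lowering compounds whose fitted half-maximal concentration is at or below twice the top tested dose in every run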;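 further: HEK293 cells stably expressing the CMV luciferase reporter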)
[4] = non-specific cell cytotoxicity, dose response, cytotoxicity control for PAX8 inhibitor project, plate reader, dry powder samples (AID 743021)
[5] = IOSE-T80 ovarian epithelial cell cytotoxicity, dose response, cytotoxicity control for PAX8 inhibitor project, plate reader, dry powder samples (AID 743045);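 further: 0% = neutral control median and -100% = positive control median; more negative values mean more cell killing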
[6] = A2780 ovarian cancer cell cytotoxicity, dose response, cytotoxicity control, plate reader, dry powder samples (AID 743046);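 further: 0% = neutral control wells and -100% = cytotoxic reference compound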
[7] = cytotoxicity in OVCAR8 ovarian cancer cells, dose response, PAX8 project, cell-based, plate reader, dry powder samples (AID 743197)
[8] = IGROV1 ovarian cancer cell cytotoxicity, dose response, PAX8 inhibitor project, plate reader, dry powder samples (AID 743043);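 further: more negative means fewer viable cells or more cytotoxicity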
[9] = NIH:OVCAR-3 ovarian cancer cell cytotoxicity, dose response, PAX8 inhibitor project, plate reader, dry powder samples (AID 743044); conditions: max activity: at 35 µM, hits give low values unless noted

Measured: max activity

C[C@@H]1CN([C@@H](C)CO)C(=O)Cc2cc(NS(=O)(=O)c3ccc(F)cc3)ccc2O[C@H]1CN(C)Cc1ccc(C(F)(F)F)cc1
inactive: [1] | [2] | [3] | [4] | [5] | [6]

C[C@H]1CCCCO[C@@H](CN(C)Cc2ccc(C(F)(F)F)cc2)[C@@H](C)CN([C@@H](C)CO)C(=O)c2cc(NS(=O)(=O)c3ccc(F)cc3)ccc2O1
inactive: [1] | [2] | [3] | [4] | [5] | [6]

C[C@@H]1CN([C@@H](C)CO)S(=O)(=O)c2ccc(C#C[C@@H](C)O)cc2O[C@H]1CN(C)Cc1ccc(-c2ccccc2)cc1
inactive: [1] | [2] | [3] | [4] | [5] | [6] | [7]

C[C@@H]1CN([C@@H](C)CO)C(=O)Cc2cc(NC(=O)Nc3ccc4c(c3)OCO4)ccc2O[C@H]1CN(C)CC1CCCCC1
inactive: [1] | [2] | [3] | [4] | [5] | [6] | [7]

COc1ccc(S(=O)(=O)Nc2ccc3c(c2)C(=O)N([C@H](C)CO)C[C@@H](C)[C@H](CN(C)S(=O)(=O)c2ccc(Cl)cc2)OCCCC[C@H](C)O3)cc1
inactive: [1] | [2] | [3] | [4] | [5] | [6]

O=C1CN(S(=O)(=O)Cc2ccccc2)C[C@@H]2[C@H](c3ccc(C#Cc4ccc(F)cc4)cc3)[C@H](CO)N12
inactive: [1] | [2] | [3] | [4] | [5] | [7]

C[C@H](CO)N1C[C@H](C)[C@@H](CN(C)Cc2ccc(-c3ccccc3)cc2)Oc2ccc(NS(=O)(=O)c3ccc(F)cc3)cc2CC1=O
inactive: [1] | [2] | [3] | [4] | [5] | [6]

C[C@H](CO)N1C[C@H](C)[C@H](CN(C)Cc2ccc(C(F)(F)F)cc2)OCCCC[C@H](C)Oc2ccc(NC(=O)Nc3ccc4c(c3)OCO4)cc2C1=O
inactive: [1] | [2] | [3] | [4] | [5] | [6] | [7]

Cc1ccc(S(=O)(=O)Nc2ccc3c(c2)C(=O)N([C@H](C)CO)C[C@@H](C)[C@@H](CN(C)Cc2ccc(C(F)(F)F)cc2)OCCCC[C@@H](C)O3)cc1
inactive: [1] | [2] | [3] | [4] | [6]

O=C(NC1CCCCC1)N1C[C@@H]2N[C@H](C1)C2c1ccc(-c2ccc(F)cc2)cc1 (stereo not given in full)
inactive: [1] | [2] | [3] | [4] | [6]

Cc1cccc(S(=O)(=O)N2CCCCN3[C@H](CO)[C@H](c4ccc(C#C[C@H](C)O)cc4)[C@H]3C2)c1
inactive: [1] | [2] | [3] | [4] | [5] | [6]

C[C@@H]1CN([C@H](C)CO)C(=O)c2cc(NC(=O)Nc3ccc(C(F)(F)F)cc3)ccc2O[C@@H](C)CCCCO[C@H]1CN(C)C(=O)c1ccccc1
inactive: [1] | [2] | [3] | [4] | [6]

C[C@@H]1CN([C@@H](C)CO)C(=O)Cc2cc(NC(=O)CCC(F)(F)F)ccc2O[C@H]1CN(C)Cc1ccc(Oc2ccccc2)cc1
inactive: [1] | [2] | [3] | [4] | [5] | [6] | [7]

O=C(C[C@@H]1C[C@H]2c3cc(NS(=O)(=O)c4ccc(F)cc4)ccc3O[C@H]2[C@H](CO)O1)NCc1ccc(Cl)cc1
inactive: [1] | [2] | [3] | [4] | [6]

C[C@H]1CCCCO[C@H](CN(C)C(=O)Nc2ccc(C(F)(F)F)cc2)[C@@H](C)CN([C@@H](C)CO)C(=O)c2cc(NC(=O)CCC(F)(F)F)ccc2O1
inactive: [1] | [2] | [3] | [4] | [5] | [6] | [7]

COc1ccccc1NC(=O)N1CCCCN2[C@@H](CO)[C@@H](c3ccc(-c4cccc(C)c4)cc3)[C@@H]2C1
inactive: [1] | [2] | [3] | [4] | [6]

O=C(Nc1ccc(C(F)(F)F)cc1)N1C[C@@H]2N[C@H](C1)C2c1ccc(/C=C/c2ccccc2)cc1 (stereo not given in full)
inactive: [1] | [2] | [3] | [4] | [5] | [7]

COc1ccccc1S(=O)(=O)N(C)C[C@H]1Oc2cc(C#CCC3CCCC3)ccc2S(=O)(=O)N([C@@H](C)CO)C[C@@H]1C
inactive: [1] | [2] | [3] | [4] | [5] | [7]

Cc1ccc(S(=O)(=O)N(C)C[C@H]2Oc3cc(C#Cc4ccncc4)ccc3S(=O)(=O)N([C@@H](C)CO)C[C@H]2C)cc1
inactive: [1] | [2] | [3] | [4] | [6]

CCc1ccc(/C=C2\SC(=S)N(CCCC(=O)N(CCO)c3ccccc3)C2=O)cc1
inactive: [1] | [2] | [3] | [4] | [5] | [6]

Cc1ccc(S(=O)(=O)N(C)C[C@H]2OCCCC[C@H](C)Oc3ccc(NS(=O)(=O)c4ccc(F)cc4)cc3C(=O)N([C@H](C)CO)C[C@@H]2C)cc1
inactive: [1] | [2] | [3] | [4] | [5] | [6]

O=C(C[C@H]1C[C@@H]2c3cc(NC(=O)Nc4ccc(C(F)(F)F)cc4)ccc3O[C@@H]2[C@@H](CO)O1)NCc1ccc(Cl)cc1
inactive: [1] | [2] | [3] | [4] | [5] | [6] | [7]

COc1cccc(S(=O)(=O)N2CC[C@@H]3[C@@H](CO)Nc4ccc(-c5ccccc5OC)cc4[C@@H]32)c1
inactive: [1] | [2] | [3] | [4] | [6]

COc1ccc(CN(C)C[C@@H]2OCCCC[C@H](C)Oc3ccc(NS(=O)(=O)c4ccc(C)cc4)cc3C(=O)N([C@H](C)CO)C[C@H]2C)cc1
inactive: [1] | [2] | [3] | [8] | [9] -36% | [5] | [6]

O=C(C[C@@H]1CC[C@H]2[C@@H](COC[C@@H](O)CN2Cc2cccc(F)c2)O1)NCC1CCCCC1
inactive: [1] | [2] | [3] | [8] | [9] 45.7% [at 8 µM, hits give low values] | [5] | [6] | [7]

COc1cccc(C#Cc2ccc([C@H]3[C@@H](CO)N(C(=O)C4CCCC4)[C@H]3C#N)cc2)c1
inactive: [1] | [2] | [3] | [4] | [6] | [7]

C[C@H](CO)N1C[C@H](C)[C@H](CN(C)Cc2ccccc2)OCCCC[C@H](C)Oc2ccc(NC(=O)Nc3ccc(C(F)(F)F)cc3)cc2C1=O
inactive: [1] | [2] | [3] | [4] | [7]

C[C@H](CO)N1C[C@H](C)[C@@H](CN(C)C(=O)Cc2ccccc2)OCCCC[C@H](C)Oc2ccc(NC(=O)Nc3ccc(C(F)(F)F)cc3)cc2C1=O
inactive: [1] | [2] | [3] | [8] | [9] 1.93% [at 8 µM, hits give low values] | [5] | [6]

COc1ccc(S(=O)(=O)Nc2ccc3c(c2)CC(=O)N([C@@H](C)CO)C[C@H](C)[C@@H](CN(C)Cc2ccc(C(F)(F)F)cc2)O3)cc1
inactive: [1] | [2] | [3] | [8] | [5] | [6] | [7]

Cc1ccccc1-c1ccc2c(c1)O[C@H](CN(C)C(=O)Nc1ccc(C(F)(F)F)cc1)[C@H](C)CN([C@@H](C)CO)S2(=O)=O
inactive: [1] | [2] | [3] | [8] | [5] | [7]

C[C@H](CO)N1C[C@H](C)[C@H](CN(C)S(=O)(=O)c2ccc(Cl)cc2)Oc2c(NC(=O)Nc3ccc(F)cc3)cccc2C1=O
inactive: [1] | [2] | [3] | [8] | [5] | [6]

COc1ccccc1C#Cc1ccc2c(c1)O[C@@H](CN(C)Cc1cccnc1)[C@H](C)CN([C@H](C)CO)S2(=O)=O
inactive: [1] | [2] | [3] | [8] | [9] 17.1% | [5] | [6]

O=C(Nc1ccc(F)cc1)N1C[C@@H]2N[C@H](C1)C2c1ccc(/C=C/c2ccccc2)cc1 (stereo not given in full)
inactive: [1] | [2] | [3] | [8] | [9] -17.6% | [5] | [6]

C[C@@H]1CCCCO[C@H](CN(C)C(=O)NC2CCCCC2)[C@H](C)CN([C@@H](C)CO)C(=O)c2cc(NS(=O)(=O)c3ccc(Cl)cc3)ccc2O1
inactive: [1] | [2] | [3] | [8] | [9] -10.9% [at 0.26 µM, hits give low values] | [5] | [6] | [7]

COc1cccc(C#Cc2ccc([C@H]3[C@@H](C#N)N(C(=O)c4ccccn4)[C@@H]3CO)cc2)c1
inactive: [1] | [2] | [3] | [8] | [9] -22.5% [at 0.26 µM, hits give low values] | [5] | [7]

CCCC#Cc1ccc([C@@H]2[C@H](C#N)N(S(=O)(=O)c3cccc(F)c3)[C@H]2CO)cc1
inactive: [1] | [2] | [3] | [8] | [5] | [7]

C[C@H](CO)N1C[C@H](C)[C@H](CN(C)C(=O)[C@H](Cc2ccccc2)N(C)C)OCc2ccccc2-c2c(n(C)c3ccccc23)C1=O
inactive: [1] | [2] | [3] | [8] | [5] | [7]

Cc1ccc(S(=O)(=O)N(C)C[C@H]2Oc3ccc(NS(=O)(=O)c4ccc(F)cc4)cc3CC(=O)N([C@H](C)CO)C[C@H]2C)cc1
inactive: [1] | [2] | [3] | [8] | [9] 12.5% [at 2.1 µM, hits give low values] | [5] | [6] | [7]

CCCC#Cc1ccc([C@@H]2[C@@H](C#N)N(S(=O)(=O)c3cccc(F)c3)[C@H]2CO)cc1
inactive: [1] | [2] | [3] | [8] | [9] -20.5% [at 0.5 µM, hits give low values] | [5] | [6]
